# Rows were chosen to be rich in hits. Some 3.5% of all compounds tested hit in one or more screens of this group.
# TEAD-YAP block = TEAD-YAP interaction inhibition; HEK-TIYL cells, TEAD-Gal4/YAP UAS-luciferase luminescence; inhibition, % at 9.12 µM; actives 1.4% (n = 640,000); AID 1259422; in the data active = inhibition above about 32%;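 also: 0% = median of test compound wells and 100% = reference inhibitor wells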
# MITF inh = blocks human microphthalmia-associated transcription factor; O75030; AlphaScreen MITF homodimerization, bead proximity signal; inhibition, % at 2.6 µM; actives 0.91% (n = 650,000); AID 1259374; in the data active = inhibition above about 50%;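 also: 0% = vehicle wells with protein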
# Target sequence (O75030 whole entry, looked up): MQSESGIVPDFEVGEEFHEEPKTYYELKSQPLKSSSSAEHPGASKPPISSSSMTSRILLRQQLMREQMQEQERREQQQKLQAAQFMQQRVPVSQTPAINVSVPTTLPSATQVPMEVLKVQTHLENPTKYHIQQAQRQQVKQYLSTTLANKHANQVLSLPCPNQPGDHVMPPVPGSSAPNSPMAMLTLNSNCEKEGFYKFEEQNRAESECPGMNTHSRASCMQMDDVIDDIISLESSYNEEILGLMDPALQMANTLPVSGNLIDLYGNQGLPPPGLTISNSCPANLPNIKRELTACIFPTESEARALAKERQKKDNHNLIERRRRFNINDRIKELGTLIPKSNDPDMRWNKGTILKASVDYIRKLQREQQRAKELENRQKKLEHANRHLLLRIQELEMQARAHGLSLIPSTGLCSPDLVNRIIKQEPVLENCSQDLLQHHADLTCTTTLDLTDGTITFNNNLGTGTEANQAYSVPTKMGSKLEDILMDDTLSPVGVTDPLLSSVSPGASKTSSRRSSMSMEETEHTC
# GPR151 ag = activators of human GPR151. actives 1% (n = 650,000). AID 1508602. PathHunter beta-arrestin GPR151 cells, luminescence. Q8TDV0. activation, % at 11.2 µM; in the data active = activation above about 4.9%;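 also: 0% = median of compound wells and 100% = cells with positive control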
# FBW7 act = human FBW7 E3 ligase activation, primary screen | Q969H0 | AlphaScreen FBW7–phospho-cyclin E peptide binding, activator screen | normalized activity (activation), % at 26.1 µM | actives 0.13% (n = 650,000) | AID 1259310; in the data active = normalized activity above about 1.9%;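 also: purified mutant Fbw7 with reduced substrate affinity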
# MITF confirm = confirmation of human MITF inhibitors. shares compounds with MITF inh. AlphaScreen MITF homodimerization, biotin/His-MITF beads. inhibition, % at 2.6 µM. actives 16% (n = 4,700);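 active = inhibition above a cutoff derived from the DMSO control wells, cut at about 28% in these data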;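 also: 0% = MITF dimer wells with DMSO only; inhibitors lower the bead chemiluminescence by keeping MITF from dimerizing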
# AlphaScreen intf2 = optically interferes with AlphaScreen signal | shares compounds with MITF inh | LysRS AlphaScreen counterscreen, signal interference, triplicate | inhibition, % at 2.6 µM | actives 7.6% (n = 4,700) | AID 1259376;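 active = inhibition above a cutoff derived from the DMSO control wells, cut at about 30% in these data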
# * hit, by the source's call; . = no result shown.
SMILES,TEAD-YAP block,MITF inh,GPR151 ag,FBW7 act,MITF confirm,AlphaScreen intf2
O=C(NCc1ccc(Cl)cc1)C1CCCN1S(=O)(=O)c1cccc2nsnc12 (centres undefined),-16.1,-4.2,0.3,-1.2,.,.
Cc1cc(C)c2[nH]c(=O)c(CN(CCCO)C(=O)Nc3ccc(F)cc3)cc2c1,5.2,6.7,-0.1,0.1,.,.
Oc1ccc(CNc2ccccc2F)c2cccnc12,1.8,67.8*,-0.8,-0.7,70.0*,100.3*
CCOc1ccccc1N1CCN(CC(O)COCc2ccccc2OC)CC1 (centres undefined),0.3,74.1*,1.1,-0.2,-6.4,-0.9
COCCNCCOc1c(Cl)cc(C)cc1Br,-2.9,64.0*,-0.5,-0.3,11.1,12.7
CCN(CC)CCCNC(C)C(=O)Nc1cc(C)on1 (centres undefined),3.9,79.6*,1.0,0.1,11.6,15.9
COc1cc(OC)c(OC)cc1/C=N/NC(=O)CC1C(=O)NN=C1C (centres undefined),12.7,66.4*,0.3,0.0,1.1,-2.9
O=C(Nc1ccccc1)c1cccc2nc3ccccc3nc12,6.2,7.3,1.1,-0.2,.,.
CC(=O)Nc1ccccc1NC(=O)C(c1ccccc1)c1ccccc1,8.0,6.4,-0.2,0.3,.,.
O=C(c1cccnc1)N1CCN(CC2CC=CCC2)CC1 (centres undefined),5.5,70.8*,-0.4,0.6,-6.8,-4.9
O=C1NC(=S)N(c2ccc(Cl)cc2)C(=O)/C1=C\c1ccoc1,10.2,34.2,-2.2,-0.1,.,.
COc1ccc(/C=C/C(=O)NC2CC2)cc1OC,7.5,6.7,-0.4,0.0,.,.
COc1cc(/C=N/Nc2ccccc2[N+](=O)[O-])cc(Br)c1O,-54.3,9.3,-5.2,-0.5,.,.
CCOC(=O)c1cnc2c(OC)cccc2c1NCCCOC,18.6,8.1,0.7,0.0,.,.
CC1CC(C)CN(S(=O)(=O)c2ccc(C(=O)Nc3sc4c(c3C(N)=O)CCCCC4)cc2)C1 (centres undefined),5.2,71.4*,-1.3,0.0,-5.3,-4.0
CCOC(=O)C1CCN(Cc2cn[nH]c2-c2ccccc2)CC1,-1.7,54.7*,-0.6,0.2,-13.5,11.2
C=CCc1ccccc1OCCOCCNCCCOC,11.8,58.0*,-0.4,0.4,-11.1,-5.3
COc1ccc(CN2CCN(CCOc3ccccc3C#N)CC2)c(OC)c1OC,1.1,69.1*,-0.1,0.1,1.3,20.4
CNCCOc1ccc(C(C)(C)c2ccccc2)cc1,-5.5,51.6*,-0.6,0.7,6.4,18.3
Clc1ccc(-c2[nH]ncc2CNCc2cccnc2)cc1,4.3,58.3*,0.8,0.3,-8.8,-5.1
O=C(CSc1nc2ccccc2[nH]1)Nc1ccc(Cl)c(C(=O)O)c1,-3.5,-2.6,0.2,-0.6,.,.
COc1ccccc1-c1nnc(C2CCN(S(=O)(=O)c3ccc(C)c(C)c3)CC2)o1,-13.9,12.3,-0.3,-0.2,.,.
Cc1ccc2nc(C3CCN(S(=O)(=O)c4ccc5c(c4)OCCO5)CC3)[nH]c2c1,7.7,66.5*,0.7,0.0,11.8,18.6
CCOC(=O)c1cnc(OC)[nH]c1=O,3.1,-5.0,-0.3,0.0,.,.
NC(=O)c1nc(-c2cccs2)nc2c1[nH]c(=O)n2C1CCCCC1,-3.6,8.5,0.3,0.1,.,.
SMILES,TEAD-YAP block,MITF inh,GPR151 ag,FBW7 act,MITF confirm,AlphaScreen intf2
O=C1/C(=C\c2ccco2)CC2CC1C/C(=C/c1ccco1)C2=O,0.5,51.8*,-1.7,-0.1,17.3,-11.8
Cc1c(=O)n(OCc2cccc(F)c2)c2ccccc2[n+]1[O-],1.2,2.3,1.0,-0.1,.,.
CCc1ccc2oc(-c3ccc(NC(C)=O)cc3)nc2c1,-69.9,5.6,0.5,0.5,.,.
Cc1cc(C(=O)N2CCN(CC(=O)c3cccs3)CC2)no1,-3.7,61.3*,0.5,0.0,7.1,11.7
O=C1CCC(C(=O)OCc2ccccc2Cl)=NN1,-0.6,-1.5,-0.3,0.0,.,.
Cc1ccc(C(=O)N/C(=C\c2ccco2)C(=O)NCCCn2ccnc2)cc1,-8.2,74.3*,-0.3,-0.4,38.5*,53.1*
CSc1ccc(CN2CCC(N3CCCCC3)CC2)cc1,-2.8,12.5,0.3,0.0,.,.
Cc1ccc2nsnc2c1S(=O)(=O)Nc1ccc(C(=O)O)cc1,-7.9,7.7,-0.6,0.1,.,.

# Screening data as filed in PubChem BioAssay.
